The structures appear in SMILES notation. Where a name gives a salt, the structure may show the parent alone.

The assay has as its system Saccharomyces cerevisiae BY4741 SeMeCo community. Description: z-score of subpopulation abundance vs DMSO median, subpopulation auxotrophic for L; higher = larger share of this subpopulation than in DMSO controls. To be noted: 10 µM; 24 h; SM minimal medium; subpopulation (auxotrophy): L. How it is done: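 Fluorescent four-plasmid SeMeCo (self-establishing metabolically cooperating S. cerevisiae BY4741 community; plasmids pH-mRuby2, pL-mWasabi, pU-eCFP, pM-TagRFP657) was grown 24 h in minimal SM medium with each Selleck FDA-approved drug at 10 µM in 384-well plates. Cells were fixed and imaged by high-content confocal microscopy. For each auxotrophic subpopulation (and the prototroph), a z-score gives the deviation from the DMSO vehicle-control population median.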
For the molecule `N[C@@H]1C[C@H]1c1ccccc1` [Tranylcypromine (2-PCPA) HCl], the “z-score of subpopulation abundance” value was -0.64. The result for `CN1c2ccccc2C(NCCCCCCC(=O)O)c2ccc(Cl)cc2S1(=O)=O` (stereo not given) [Tianeptine sodium] reads -0.37. For `CN(C)[C@@H]1C(=O)C(C(N)=O)=C(O)[C@@]2(O)C(=O)C3=C(O)c4c(O)cccc4[C@@](C)(O)[C@H]3[C@H](O)[C@@H]12` [Oxytetracycline Dihydrate] the value was -0.76. As to `C[N+](C)(C)CCCCCCCCCC[N+](C)(C)C` [Decamethonium Bromide], the “z-score of subpopulation abundance” value was -0.55. The result for `CCCN1C[C@H](CSC)C[C@@H]2c3cccc4[nH]cc(c34)C[C@H]21` [Pergolide Mesylate] reads 0.12. The result for `O=C(O[C@H]1C[N+]2(CCCOc3ccccc3)CCC1CC2)C(O)(c1cccs1)c1cccs1` [Aclidinium Bromide] reads -1.04; that for `CC[N+](C)(CC)CCOC(=O)C(O)(c1ccccc1)c1ccccc1` [Methylbenactyzine Bromide], -0.83. For `O=c1cccc2n1C[C@@H]1CNC[C@H]2C1` [Cytisine], the “z-score of subpopulation abundance” value turned out to be 0.2.

Consider `CCN(C)C(=O)Oc1cccc([C@H](C)N(C)C)c1` [Rivastigmine], for which the “z-score of subpopulation abundance” value was -0.94. As for `COc1cc2c(cc1OC)C1CC(=O)C(CC(C)C)CN1CC2` (stereo not given) [Tetrabenazine (Xenazine)], the “z-score of subpopulation abundance” value came to 1.69.

Regarding `COc1ccc(C(CN(C)C)C2(O)CCCCC2)cc1` (stereo not given) [Venlafaxine], the “z-score of subpopulation abundance” value is -0.75. Turning to `CN(C)C(=O)Oc1ccc[n+](C)c1` [Pyridostigmine Bromide], the “z-score of subpopulation abundance” value was found to be 0.3. For `Nc1ccncc1` [4-Aminopyridine] the value was 0.44; for `CC(NC(C)(C)C)C(=O)c1cccc(Cl)c1` (stereo not given) [Amfebutamone (Bupropion) HCl], 0.13. `COC(=O)C1=CCCN(C)C1` [Arecoline HBr]: the “z-score of subpopulation abundance” value was determined as 0.3.

For the molecule `COc1ccc2c(c1)[C@]13CCCC[C@@H]1[C@H](C2)N(C)CC3` [Dextromethorphan hydrobromide hydrate], the “z-score of subpopulation abundance” value came to 0.57. The result for `COc1ccc(C(CN(C)C)C2(O)CCCCC2)cc1` (stereo not given) [Venlafaxine HCl] reads 0.66; that for `NCCc1c[nH]c2ccc(O)cc12` [Serotonin HCl], -1.08.

On to `NC(=O)CN1CCCC1=O` [Piracetam], for which the “z-score of subpopulation abundance” value came out at 1.45.

In the case of `CC(C)N(CCC(C(N)=O)(c1ccccc1)c1ccccn1)C(C)C` (stereo not given) [Disopyramide], the “z-score of subpopulation abundance” value worked out at 2.35.

Consider `CN(C)[C@@H]1C(=O)C(C(N)=O)=C(O)[C@@]2(O)C(=O)C3=C(O)c4c(O)cccc4[C@@](C)(O)[C@H]3[C@H](O)[C@@H]12` [Oxytetracycline (Terramycin)], for which the “z-score of subpopulation abundance” value came to 0.2. Take `CCC1=C[C@H]2CN3CCc4c([nH]c5ccccc45)[C@](C(=O)OC)(C2)[C@H]13` [Catharanthine]: the “z-score of subpopulation abundance” value is -0.77. The result for `Cn1cc(C2=C(c3cn(C4CCN(Cc5ccccn5)CC4)c4ccccc34)C(=O)NC2=O)c2ccccc21` reads -1.15; that for `C[N+]12CCC(CC1)C(OC(=O)C(O)(c1ccccc1)c1ccccc1)C2` (stereo not given) [Clidinium Bromide], 0.14. For `C=CC[C@]1(O)CC[C@H]2[C@@H]3CCC4=CC(=O)CCC4=C3C=C[C@@]21C` [Altrenogest] the value was 0.59; for `CCN1CC2(OC(=O)c3ccccc3NC(C)=O)CCC(OC)C34C1C(CC23)C1(O)CC(OC)C2CC4C1(O)C2OC` (stereo not given) [Lappaconitine], 0.34.

Take `CC[C@H]1CN2CC[C@]3(C(=O)Nc4ccccc43)[C@@H]2C[C@@H]1/C(=C\OC)C(=O)OC` [Rhynchophylline]: the “z-score of subpopulation abundance” value is -0.82. For `C[C@H]1O[C@H](O[C@H]2[C@H](O)[C@@H](O)[C@@H](O)[C@H](O)[C@@H]2O)[C@@H](N)C[C@@H]1NC(=N)C(=O)O` [Kasugamycin hydrochloride] the value was 0.8. The result for `NCC(O)c1ccc(O)cc1` (racemic) [(+,-)-Octopamine HCl] reads -0.17; that for `CCCCCCCCCCCCCCCC[n+]1ccccc1` [Cetylpyridinium Chloride], -2.16. As to `Oc1cc(Cl)ccc1Oc1ccc(Cl)cc1Cl` [Triclosan], the “z-score of subpopulation abundance” value was -0.94. For `CN1[C@@H]2C[C@@H](OC(=O)[C@H](CO)c3ccccc3)C[C@H]1[C@@H]1O[C@@H]12` [Scopolamine HBr trihydrate] the value was -0.39; for `CCOC(=O)Nc1ccc(NCc2ccc(F)cc2)cc1N` [Retigabine 2HCl], -0.41; for `Nc1nc(N)nc(NC2CC2)n1` [Cyromazine], 0.49. Consider `CN[C@@H]1[C@@H](O)[C@@H](O[C@@H]2[C@@H](O)[C@H](O[C@H]3O[C@H]([C@@H](C)O)[C@@H](O)[C@H](O)[C@H]3N)[C@@H](N)C[C@H]2N)OC[C@]1(C)O` [Geneticin (G418 Sulfate)], for which the “z-score of subpopulation abundance” value turned out to be 0.54. For `CCN(C)C(=O)Oc1cccc([C@H](C)N(C)C)c1` [Rivastigmine Tartrate] the value was 1.02.

`C[CH2][Hg][S]c1ccccc1C(=O)[O-].[Na+]` [Thimerosal]: the “z-score of subpopulation abundance” value is -2.54. For `COc1ccc2[nH]cc(CCN)c2c1` [5-Methoxytryptamine] the value was 0.52; for `CC1(C)SC2C(N)C(=O)N2C1C(=O)O` (stereo not given) [6-Aminopenicillanic acid], -0.39. On to `CC(=O)O[C@H]1C[C@@H]2CC[C@@H]3[C@H](CC[C@@]4(C)[C@H]3C[C@H]([N+]3(C)CCCCC3)[C@@H]4OC(C)=O)[C@@]2(C)C[C@@H]1[N+]1(C)CCCCC1` [Pancuronium dibromide], for which the “z-score of subpopulation abundance” value is -0.47.

These data come from the supplement of paper PMC8975748.
